Measurements from PubChem BioAssay (NCATS).
Results filed as inconclusive are left out. Calls of active or inactive are those of the source. Calls follow the shape of the dose curve; as a rule, active = well fitted inhibition curve with a large enough effect; inconclusive = small, poorly fitted or top-dose-only effect; inactive = flat fitted curve, though single readings scatter.

Key:
Experiment in all cases: qHTS profiling for inhibitors of Plasmodium falciparum proliferation (AID 504749); also: nearly all actives have a fitted effect of over 60% in size
Conditions in all cases: P. falciparum in erythrocytes, SYBR Green DNA, 72 h; series mostly up to 28.7 µM
[1] = system: CP266
How it was run: (§1)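 SYBR Green fluorescence (ex 485 nm, em 535 nm) reports parasite DNA after 72 h compound exposure of infected red cells at 0.3% parasitemia, 2.5% hematocrit; signal normalized to 0.29 uM artemisinin and vehicle wells.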

[2] = system: CP268
How it was run: as §1

[3] = system: CP269
How it was run: as §1

[4] = system: CP286
How it was run: as §1

[5] = system: CP291
How it was run: as §1

[6] = system: CP297
How it was run: as §1

[7] = system: CP305
How it was run: as §1

[8] = system: CP315
How it was run: as §1

[9] = system: CP325
How it was run: as §1

[10] = system: CP329
How it was run: as §1

[11] = system: CP335
How it was run: as §1

[12] = system: DFO2036
How it was run: as §1

[13] = system: DIV14
How it was run: as §1

[14] = system: DIV17
How it was run: as §1

[15] = system: DIV30
How it was run: as §1

[16] = system: Dd2
How it was run: as §1

[17] = system: ECU
How it was run: as §1

[18] = system: FAB9
How it was run: as §1

[19] = system: GB4
How it was run: as §1

[20] = system: HB3
How it was run: as §1

Measured: outcome

CCOC(=O)C(CCc1ccccc1)NC(C)C(=O)N1Cc2ccccc2CC1C(=O)O (stereo not given)
inactive: all assays above

CCc1cccc2c3c([nH]c12)[C@@](CC)(CC(=O)O)OCC3
inactive: all assays above
